Measured values taken from PubChem BioAssay (NCATS).
Results filed as inconclusive are left out. Unmarked numbers belong to inactive results. The call rests on the fitted dose curve; in most records, active means well fitted inhibition curve with a large enough effect; inconclusive means small, poorly fitted or top-dose-only effect; inactive means flat fitted curve, though single readings scatter.

biological target: Calcium and integrin-binding protein 1 (Homo sapiens) (UniProt Q99828); experiment: Primary qHTS for Identification of Calcium Integrin Binding Protein 1 (CIB1) Competitor (AID 1508620); settings: CIB1-GST / FITC-alphaIIb peptide fluorescence polarization; series mostly up to 114 µM; activity change, negative = inhibition: at the top concentration;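 further: GST tagged CIB1 binding a fluorescein labelled alphaIIb integrin peptide tracer; top concentration of the series differs between compounds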
Sequence (Q99828 whole entry, looked up): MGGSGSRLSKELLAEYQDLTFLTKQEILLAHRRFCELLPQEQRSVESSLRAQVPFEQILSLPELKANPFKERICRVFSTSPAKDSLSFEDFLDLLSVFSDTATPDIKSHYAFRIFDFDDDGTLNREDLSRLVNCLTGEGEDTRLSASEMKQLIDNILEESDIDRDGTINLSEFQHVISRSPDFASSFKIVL
Procedure, shortened: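 CIB1-GST (1 uM final) and compound incubated 15 min at room temperature before adding FITC-alphaIIb peptide tracer (100 nM final). Competition for binding read by fluorescence polarization (ex 480, em 540) after another 15 min at room temperature.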
On the % scale 0 is the no-effect control and ±100 the full control effect.

Row | Structure (SMILES) | activity change, negative = inhibition
1 | N#Cc1c(-c2ccc(O)cc2)no[n+]1[O-] | 4.25%
2 | O=C(OCC#CCNc1nnc(-c2cccc3ccccc23)o1)c1cccs1 | -4.2%
3 | COc1ccc(-c2ccc(CNc3ccc(N4CCN(C(=O)OC(C)(C)C)CC4)cc3)o2)cc1 | 0.961%
4 | COc1ccc(-c2nnc3n2N=C(c2ccc(OC)c(OC)c2)CS3)c(OC)c1 | 2.85%
5 | N#Cc1cccc(-c2ccc(CNc3nc(-c4ccccc4C(F)(F)F)nc4ccccc34)cc2)c1 | -2.1%
6 | Cc1cc(C)nc(NC(=S)N2CCN(c3ccc(Cl)cc3S(C)(=O)=O)CC2)c1 | -2.12%
7 | Cc1cc2c(s1)c1cnn(Cc3c(F)cccc3C(F)(F)F)c(=O)c1n2C | 2.92%
8 | Fc1ccc(-c2ccc(CNc3nc(-c4ccccc4C(F)(F)F)nc4ccccc34)cc2)cc1 | 2.02%
9 | Cc1cccc(-n2cnc3cc(C(=O)N4CCCCC4)ccc32)c1 | -1.74%
10 | NC(=O)C1CCN(c2ncc(-c3cccc(F)c3)s2)CC1 | -1.28%
11 | C=CCc1cc(F)c(S(=O)(=O)N2CCN(S(=O)(=O)c3ccc4c(c3)OCCO4)CC2)cc1F | 3.05%
12 | CN(C)c1cccc(-c2nccc(N3CCC(C(N)=O)CC3)n2)c1 | -4.34%
13 | O=S(=O)(c1cccc(Br)c1)N1CCN(S(=O)(=O)c2ccc3c(c2)OCCO3)CC1 | 0.419%
14 | CC(=O)N1CCN(c2ccc(NCc3ccc4c(c3)OCO4)cc2)CC1 | -10.5%
15 | O=C(Nc1ccc(Br)cc1)Nc1nnc(-c2ccncc2)s1 | 5.29%
16 | c1nc(NCC2CCCCO2)c2cc(-c3ccc4c(c3)OCO4)ccc2n1 (stereo not given) | -4.09%
17 | O=C(Nc1cncc(-c2cccnc2)c1)c1cccs1 | -3.13%
18 | O=C(O)c1ccc2c(c1)C(=O)N([C@]1(C(=O)O)CC1c1ccccc1)C2=O (stereo not given in full) | 6.55%
19 | COc1ccc(NC(=O)C(OC(=O)CNC(=O)c2ccccc2)c2ccccc2)c(C)c1 (stereo not given) | -2.14%
20 | O=S(=O)(c1ccc(Br)cc1)N1CCN(S(=O)(=O)c2ccc3c(c2)OCCO3)CC1 | 5.25%

Row | Structure (SMILES) | activity change, negative = inhibition
21 | Cc1cc2c(s1)c1cnn(Cc3ccc(C(C)(C)C)cc3)c(=O)c1n2C | 3.43%
22 | Cc1ccnc(NC(=S)N2CCCN(c3cccc(C(F)(F)F)c3)CC2)c1 | -12.8%
23 | Cc1ccccc1C[C@H](C(=O)O)N1C(=O)c2ccc(C(=O)O)cc2C1=O | 2.29%
24 | COc1ccc(CNc2ccc(S(=O)(=O)Nc3nccs3)cc2)cc1O | -6.48%
25 | Cc1cccc(CNc2ncnc3ccc(-c4ccccc4Cl)cc23)c1 | 2.68%
26 | O=C(Cc1ccc2ccccc2c1)Nc1nnc(-c2ccncc2)s1 | 5.97%
27 | COc1cccc(C2N=C(Nc3nc4ccccc4o3)NC3=C2C(=O)CCC3)c1 (stereo not given) | -13.4%
28 | Cc1ccc(S(=O)(=O)Nc2cccc3ccc(C)nc23)cc1 | 1.08%
29 | Cc1cc2c(s1)c1cnn(Cc3ccc(F)cc3F)c(=O)c1n2C | 2.47%
30 | CC(=O)Nc1sc2c(c1-c1cc3ccccc3[nH]1)CCNC2 | -1.67%
31 | O=C(NC1CCCc2c1cnn2-c1ccc(F)cc1F)c1ccn[nH]1 (stereo not given) | 0.937%
32 | Cc1noc(C)c1-c1ccc2ncnc(NC(C)c3ccco3)c2c1 (stereo not given) | -5.88%
33 | O=C(Nc1nnc(COc2ccc(Cl)cc2)s1)c1cccs1 | -2.43%
34 | Cc1nnc(-c2ccccc2C(C)C)nc1NCc1ccc(-c2cccnc2)cc1 | -4.41%
35 | O=C1c2ccccc2C(=O)N1c1cccnc1 | 2.21%
36 | COC(=O)c1ccc(N2CCN(S(=O)(=O)c3ccc4c(c3)CC(=O)N4)CC2)cc1 | 0.315%
37 | O=C1c2ccccc2C(=O)N1c1cccc(Cl)c1 | 0.117%
38 | Cc1ccc(OCCCn2c(CCNC(=O)C3CCCCC3)nc3ccccc32)cc1 | 2.71%
39 | Cn1c2cc(B(O)O)sc2c2cnn(Cc3c(F)cccc3F)c(=O)c21 | -11.8%
40 | N#CN1CCC(NS(=O)(=O)c2cccc(F)c2)C1 (stereo not given) | 0.0415%
